Bioassay records from PubChem.
ALOX12 inh – Primary qHTS assay for inhibitors of human arachidonate 12S-lipoxygenase (ALOX12): Round 2. Polyunsaturated fatty acid lipoxygenase ALOX12 (Homo sapiens), P18054. purified 12hLO, xylenol orange hydroperoxide absorbance. Potency, µM (titrated, usually from 108 µM), without a hit: at the highest dose activity change, negative = inhibition, usual class: inhibitors. 1.1% of 580,000 active; further: on the % scale 0 is the no-effect control and ±100 the full control effect
Target sequence (P18054 whole entry, looked up): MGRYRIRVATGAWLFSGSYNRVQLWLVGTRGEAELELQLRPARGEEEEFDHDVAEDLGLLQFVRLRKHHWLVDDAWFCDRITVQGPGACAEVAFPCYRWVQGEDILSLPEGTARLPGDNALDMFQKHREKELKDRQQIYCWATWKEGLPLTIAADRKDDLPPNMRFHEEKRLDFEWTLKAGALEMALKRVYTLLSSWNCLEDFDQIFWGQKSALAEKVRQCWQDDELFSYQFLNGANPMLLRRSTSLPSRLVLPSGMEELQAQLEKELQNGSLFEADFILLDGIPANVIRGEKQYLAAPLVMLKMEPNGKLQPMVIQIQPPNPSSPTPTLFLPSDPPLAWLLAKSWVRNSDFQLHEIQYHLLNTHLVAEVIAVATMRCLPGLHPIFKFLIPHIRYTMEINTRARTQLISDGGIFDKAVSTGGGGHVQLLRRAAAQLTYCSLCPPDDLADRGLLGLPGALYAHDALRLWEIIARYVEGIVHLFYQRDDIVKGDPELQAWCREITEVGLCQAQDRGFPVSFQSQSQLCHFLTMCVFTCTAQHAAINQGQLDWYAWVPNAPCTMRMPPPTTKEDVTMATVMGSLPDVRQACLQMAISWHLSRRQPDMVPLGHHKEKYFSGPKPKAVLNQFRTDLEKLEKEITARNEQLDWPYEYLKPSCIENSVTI
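Hydroperoxide product was detected by ferrous iron/xylenol orange as the 573 to 405 nm absorbance ratio. Arachidonic acid at 40 uM (final) was turned over for 30 min at room temperature by 150 nM human 12hLO, pH 7.0 Hepes buffer, after 15 min compound preincubation.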
G9a inh – qHTS Assay for Inhibitors of Histone Lysine Methyltransferase G9a; Histone-lysine N-methyltransferase EHMT2 (Homo sapiens), Q96KQ7; G9a H3K9 monomethylation, AlphaScreen, 2 h; Potency, µM (doses to about 102 µM), inactives show at the top dose activity, negative = inhibition, usual class: inhibitors; 8.8% of 350,000 active; AID 504332, 2011; further: on the % scale 0 is the no-effect control and ±100 the full control effect; nearly all actives have a fitted effect of over 75% in size
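Step 1: enzyme (final 20 nM) with compound, 15 min RT. Step 2: substrate peptide 500 nM and SAM 20 uM, 2 h RT. Step 3: anti-H3K9me1 antibody and AlphaScreen beads, 10 min, then plate read.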
Sfp PPTase inh – qHTS Assay for Inhibitors of Bacillus subtilis Sfp phosphopantetheinyl transferase (PPTase) | Biochemical Sfp PPTase activity, qHTS | 4'-phosphopantetheinyl transferase ffp (Bacillus subtilis), Q9F4F7 | AID 1490, 2009 | 3.5% of 310,000 active | Potency, µM, for the others: largest response in the series, negative = inhibition, actives largely listed as inhibitors;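 further: the enzyme is Sfp with the accession as filed and its product quenches rhodamine fluorescence; 0% = enzyme reaction without inhibitor and -100% = no enzyme wells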
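Fluorescence-quenching assay: 15 nM Sfp-PPTase preincubated 15 min at room temperature with compound, then 5 uM rhodamine-CoA and 12.5 uM BHQ-2-labelled YbbR peptide added. Fluorescence (ex 525/em 598 nm) read at start and after 30 min; difference gives rate.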
BAZ2B inh – qHTS Assay for Inhibitors of BAZ2B; AlphaScreen BAZ2B-H3K14Ac peptide displacement; Bromodomain adjacent to zinc finger domain protein 2B (Homo sapiens), Q9UIF8; Potency, µM (doses to about 114 µM), for inactives: at the highest dose activity change, negative = inhibition, usual class: inhibitors; 4.4% of 360,000 active; further: on the % scale 0 is the no-effect control and ±100 the full control effect; nearly all actives have a fitted effect of over 60% in size
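AlphaScreen displacement: compounds (up to 110uM) incubated 30 min at room temperature with a preformed 50 nM BAZ2B/50 nM biotinylated H3K14Ac peptide complex in PBS pH 7.4 with Tween-20. Donor and acceptor beads at 10 ug/mL final added, 20 min light-protected before reading.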
JMJD2A Tudor – qHTS Assay for Inhibitors of JMJD2A-Tudor Domain; Lysine-specific demethylase 4A (Homo sapiens), O75164; AlphaScreen JMJD2A-Tudor / H3K4me3 peptide binding; Potency, µM (top dose mostly 114 µM), inactives show top-dose activity change, negative = inhibition, usual class: inhibitors; 4.4% of 390,000 active; further: on the % scale 0 is the no-effect control and ±100 the full control effect; nearly all actives have a fitted effect of over 50% in size
HP1b chromo inh – HTS for Inhibitors of HP1-beta Chromodomain Interactions with Methylated Histone Tails | 0.56% of 390,000 active | Chromobox protein homolog 1 (Homo sapiens), P83916 | AlphaScreen HP1-beta / biotin-H3K9me3 peptide binding | Potency, µM (highest dose often 114 µM), for the others: at the top dose activity change, negative = inhibition, actives largely listed as inhibitors; further: nearly all actives have a fitted effect of over 70% in size
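Compound inhibition of the preformed complex between 50 nM HP1-beta and 50 nM biotinylated H3K9me3 peptide was read by AlphaScreen. Buffer was PBS pH 7.4 with 0.01% Tween-20. Incubations ran 30 min at room temperature, with 10 ug/mL donor/acceptor beads.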
Starred values were filed as active, the others as inactive; u = inconclusive; x = no result shown; [ ] = remark or other dose. Only some compounds are listed: those with a hit (about 8.7% of all), similar ones and a draw of the others. The call rests on the fitted dose curve; in most records, active means well fitted curve in the direction sought with a large enough effect; inconclusive means small, poorly fitted or top-dose-only effect, or another doubt; inactive means no such curve, though single readings can be large; an effect the other way counts as inactive or inconclusive. Potency means the concentration at half of the fitted maximal effect.

SMILES	ALOX12 inh	G9a inh	Sfp PPTase inh	BAZ2B inh	JMJD2A Tudor	HP1b chromo inh
COc1cc(CC(=O)NC2CCCCCCC2)cc(OC)c1OC	8.4%	x	x	x	x	x
CSCc1ccc(C(=O)N2CCCC(Nc3ccc4c(c3)OCCO4)C2)o1 (stereo not drawn)	-12.4%	79.4µM*	-5.4%	-34.6%[57.1 µM]	-22.8%	14.4%
Cc1cnc(CCNC(=O)c2cn(C)cn2)n1CC1CC1	94.9%	x	x	x	x	x
CN(C)Cc1cc(C[C@@H]2C[C@H](NC(=O)C3CCC3)C2(C)C)no1	71.6%[176 µM]	x	x	x	x	x
O=C(C1=C(O)C(=O)N(c2ncccn2)C1c1ccc(F)cc1)c1ccco1 (stereo not drawn)	u	x	-2.8%	-15.3%	u	17.8%
COCCOC(=O)c1[nH]c2c(c1C)C(=O)CC(c1ccccc1)C2 (stereo not drawn)	x	-7.3%[59 µM]	14.8%	2.6%	-13.6%	14.6%
Cc1ccc(C(=O)N/C(=C/C=C\c2ccccc2)C(=O)NCc2ccco2)cc1	-17.6%	44.7µM*	-16.3%	-36.7%	-27.2%	3.7%
C/C=C/Cn1c(SCCO)nc2c1c(=O)[nH]c(=O)n2C	-3.0%	x	x	x	x	x
Cc1csc(NC(=O)c2cccnc2Cl)n1	u	x	x	x	-12.8%	-0.2%
COc1ccccc1/C=C/C1=NC(=C\C=C/c2ccccc2)/C(=O)O1	44.7µM*	u	-0.2%	u	56.2µM*	u
Cc1c(NC(=S)N/N=C/c2cc([N+](=O)[O-])ccc2O)c(=O)n(-c2ccccc2)n1C	u	56.2µM*	-19.1%	5.62µM*	28.2µM*	26.1%
COc1ccccc1CNC(=O)COc1ccccc1C(=O)c1cnn(-c2ccccc2)c1	388.0%	u	x	-5.6%	-20.1%	35.8%
CC(C)[C@H]1C=C(C(=O)O)O[C@@H](OCc2ccc(CO)cc2)C1	-6.0%	u	7.1%	u	89.1µM*	25.2%
CCOC(=O)c1c(C)n(-c2ccc(C)cc2)c2ccc(OCC(O)CNCCCO)cc12 (stereo not drawn)	u	8.91µM*	u	u	u	-21.1%
CC(=O)c1ccc(NC(=O)CSc2ccc(-c3ccco3)nn2)cc1	92.0%	u	39.8µM*	-19.8%	-12.5%	27.3%
COc1cc(/C=C(/C#N)C(=O)C(C)(C)C)ccc1OCc1ccc(Cl)cc1	3.5%	x	x	x	x	x
Cc1ccsc1C(=O)N1CCc2onc(-c3ccc(F)c(F)c3)c2C1	30.9%	x	x	x	x	x
Cc1ccc(-c2noc(COC(=O)Cc3n[nH]c(=O)c4ccccc34)n2)cc1F	29.7%	x	x	x	x	x
CCOC(=O)CN1CC23C=CC(O2)C(C(=O)NCc2ccc(C)cc2)C3C1=O (stereo not drawn)	15.8%	35.5µM*	22.3%	-18.0%	2.1%	32.5%
COc1ccc(S(=O)(=O)N(C)c2ccc(C(=O)N3CCN(C)CC3)cc2)cc1	-1.6%	50.1µM*	5.7%	-5.1%	3.0%	27.8%[57 µM]
Nc1c(N=Nc2ccccc2F)c(=O)[nH]n1-c1ccccc1	179.5%	-42.6%	-1.0%	u	u	10.2%
Cc1ccc(/C=N/NS(=O)(=O)c2ccccc2)o1	-7.1%	10.4%	4.2%	-0.8%	-6.7%	-5.1%
CCN(CC)C(=O)c1sc(NC(=S)N2CCN(C(=O)C3CCCO3)CC2)c(C(=O)OC)c1C (stereo not drawn)	1.1%	50.1µM*	-16.7%	2.3%	-16.6%	26.7%
Cc1ccc(CN(C(=O)c2ccco2)C(C(=O)NC2CCCC2)c2cccnc2)cc1 (stereo not drawn)	8.3%	3.7%	17.6%	-16.4%	-9.8%	6.7%
COc1ccc(C(=O)Nc2nncs2)cc1S(=O)(=O)N1CC(c2ccccc2)CC1=O (stereo not drawn)	486.7%	50.1µM*	-14.5%	3.9%	-13.4%	54.7%
SMILES	ALOX12 inh	G9a inh	Sfp PPTase inh	BAZ2B inh	JMJD2A Tudor	HP1b chromo inh
O=C(NCCN1CCOC1=O)c1cn(Cc2ccccc2C(F)(F)F)nn1	33.6%	x	x	x	x	x
COc1ccc(C(c2nnnn2Cc2ccccc2)N2CCN(c3ccccc3)CC2)cc1 (stereo not drawn)	u	-12.7%[12.7 µM]	-8.1%	79.4µM*	-35.4%	-0.6%
Clc1ccc(-n2cccc2CN2CCc3c([nH]c4ccccc34)C2c2ccccn2)nc1 (stereo not drawn)	-8.0%	17.8µM*	-13.1%	25.1µM*	35.5µM*	-10.1%
O=C(CC1C(=O)NCCN1Cc1ccccc1C(F)(F)F)NC1CCCCC1 (stereo not drawn)	-13.1%	39.8µM*	-7.2%	-9.2%[57.1 µM]	-5.8%	30.8%
CCOc1cccc(CN2C[C@@H]3C(=O)N(CCCN4CCCC4=O)C(=O)[C@@H]3C2)c1	69.2%	x	x	x	x	x
CCC1CCCCN1C(=S)NC(=O)c1ccc(F)c(S(=O)(=O)N2CCOCC2)c1 (stereo not drawn)	235.5%	44.7µM*	-16.4%	-37.3%	-20.3%	8.2%
CCCCN(C(=O)Cc1ccc(S(=O)(=O)N2CCOCC2)s1)c1c(N)n(CCCC)c(=O)[nH]c1=O	-4.7%	56.2µM*	x	4.4%	-7.6%	28.4%
N#Cc1ccc(C(=O)OCc2cccc(S(=O)(=O)N3CCOCC3)c2)cc1	-1.2%	14.1µM*	x	1.1%	u	27.7%
O=C1CS/C(=N/N=C2C3CC4CC(C3)CC2C4)N1	12.4%	-12.1%	24.5%	2.3%	0.0%	30.5%
Fc1ccc(-c2csc3ncnc(Nc4ccc(N5CCOCC5)cc4)c23)cc1	21.2%	31.9%[0.501 µM]	0.2%	39.8µM*	u	-24.3%
CCOC(=O)c1c(C)oc2c1c(C=NCCC(=O)O)c(O)c1ccccc12	0.5%	50.1µM*	-7.2%	u	-24.1%	24.3%
Cc1[nH]c2ccccc2c1Cc1n[nH]c(=S)n1C	16.6%	2µM*	3.3%	1.9%	6.31µM*	-43.2%
CC(C)(NO)/C(=N/O)c1cccs1	u	7.08µM*	-1.7%	44.7µM*	10µM*	-25.8%
CCOC(=O)N1CCC(=NNc2ncc(C(F)(F)F)cc2Cl)CC1	-15.5%	9.9%	u	x	u	14.3%
O=C(CN1C(=O)C2CC=CCC2C1=O)Nc1nccs1 (stereo not drawn)	0.0%	-7.8%[12.7 µM]	1.0%	-32.8%	-5.4%	14.9%
O=C(CSc1nnnn1-c1ccccc1)N1CCNC1=O	-16.1%	7.7%	2.0%	1.1%	-4.2%	41.7%
C=C1c2cc(OC)ccc2NC(=O)N1CC	-6.5%	31.6µM*	19.0%	3.4%	-12.6%	31.0%
O=C(O)c1ccc(Cl)c(S(=O)(=O)Nc2ccccc2Cc2ccccc2)c1	u	79.4µM*	12.8%	1.9%	-11.4%	15.3%
COc1cccc(C2C(C(=O)/C=C/c3ccco3)=C(O)C(=O)N2CCN2CCOCC2)c1 (stereo not drawn)	u	50.1µM*	u	x	-30.8%	28.5%
Cc1cccc2nc(-c3ccco3)c(Nc3ccccc3)n12	-3.2%	u	-16.4%	39.8µM*	u	-3.8%
CCOC(=O)c1c(NC(=O)CSc2ncn[nH]2)sc(C)c1C	0.0%	44.7µM*	-24.5%	-12.5%	-23.5%	-16.6%
Cc1noc(CN(C)C(=O)c2ccc(S(=O)(=O)NCCO)cc2)n1	6.0%	x	x	x	x	x
Cc1ccc(CN2C(=O)CS(=O)c3ccc(C(=O)NCc4ccccc4)cc32)cc1 (stereo not drawn)	-15.2%	x	x	x	x	x
